From PubChem BioAssay AID1729 (National Center for Advancing Translational Sciences (NCATS), 2009)
Records with an inconclusive call do not appear. Entries that show only a call come without a potency. Activity calls are given as the source filed them. Calls follow the shape of the dose curve; as a rule, active = well fitted curve in the direction sought with a large enough effect; inconclusive = small, poorly fitted or top-dose-only effect, or effect the other way, or another doubt; inactive = no such curve, though single readings can be large or run the other way.

target: Epidermal growth factor receptor (Homo sapiens) (UniProt P00533); assay: Assay for Inhibitors of the ERK Signaling Pathway using a Homogeneous Screening Assay: EGFR T790M Kinase Inhibition; conditions: EGFR T790M kinase biochemical inhibition assay; series mostly up to 21.9 µM
Text: qHTS Assay for Inhibitors of the ERK Signaling Pathway using a Homogeneous Screening Assay
NIH Chemical Genomics Center [NCGC]
NIH Molecular Libraries Screening Centers Network [MLSCN]
Assay Submitter (PI): Dr. Wei Zheng, NCGC/NIH
The Ras/extracellular-signal-regulated kinase (ERK) mitogen activated protein (MAP) kinase signaling pathway (ERK1/2 cascade) plays is a key role in transmitting signals from the cell surface to the nucleus (Nishida and Gotoh 1993; Chang and Karin, 2001). The cascade is initiated by the small G-protein Ras, which recruits Raf […], where activation occurs. Alternatively, this pathway can be activated by elevating intracellular cAMP.
Activation of the ERK pathway is essential in increased cell division and cell survival. Sustained and constitutive activation of the ERK pathway, however, has been linked to uncontrolled cell proliferation, increased cell survival, and tumor progression. Thus, the ERK has been as an attractive target for cancer chemotherapy in the past few years (Sebolt-Leopold and Herrera, 2004). Given its physiological and pathological importance, assessment of ERK phosphorylation has been broadly performed in both basic research and drug discovery. Most assays for the measurement of ERK phosphorylation use the antibody-based detection methods, such as western blot and ELISA. These assays require multiple reagent additions with cell wash steps and are not suitable for high-throughput screening.
The current cell-based ERK phosphorylation assay was performed using AlphaScreen platform. AlphaScreen is a two bead-based proximity-dependent chemical energy transfer luminescent assay platform. The assay reagents (ERK SureFire(TM) kit) were supplied from TGR BioSciences (Australia). In the presence of specific antibodies, phosphorylated ERK will bring "donor" and "acceptor" beads to a proximity range (<200 nm), and subsequently lead a chemical luminescent reaction upon exciting donor beads with 680 nm laser. To validate pathway hits from the cell-based assay, enzyme assays consisting of EGFR tyrosine kinase, Raf and MEK were used as a means of deciphering the enzymes of target for the prioritized group of compounds derived from the HEK-293 cell based assay. The compounds were tested against significant members of the ERK signaling pathway EGFR and EGFR mutants (EGFR L858R, EGFR T790M, and EGFR L858R T790M). In order to establish the specificity of the prioritized compounds for EGFR and EGFR mutants, the compounds were also assayed against other important ERK signaling pathway enzymes, c-RAF and MEK-1.
NCGC Assay Protocol Summary:
The HTRF kinase assay (components supplied as kit by Cisbio) was chosen for the EGFR and EGFR mutant enzyme assays that applied the time resolved fluorescence resonance energy transfer (TR-FRET) principle. A peptide substrate is labeled with a biotin that can bind to XL665 labeled streptavidin and the anti-phosphoresidue antibody is labeled with Eu+. Upon phosphorylation of the substrate, the antibody binds to phosphorylated substrate that enables TR-FRET detection in homogenous assay format.
An HTRF Kinease TK assay kit (Cisbio, Bedford, MA) was used to develop the EGFR and EGFR mutant assays (Harbert et al., 2008. Harbert C, Marshall J, Soh S, Steger K. Development of a HTRF Kinase Assay for Determination of Syk Activity. Current Chemical Genomics. 1: 20-26. 2008). EGFR and EGFR mutants were obtained from Invitrogen. The assay buffer was composed of 50 mM HEPES (pH 7.0), 5 mM MgCl2, 5mM DTT, 0.1 % NaN3, 0.1 % BSA and 0.1 mM orthovanadate.
The HTRF assays were preformed according to the HTRF Kinease TK kit. Optimization for each enzyme was preformed in 384 well format (data not included). All reagents were dispensed into 1536 well plates.
(1) Enzyme, […] EGFR at 3 nM final
(2) Compound, 22 nl, Library Compounds in 0.128 to 10 mM titration series or control
(3) Reagent, 1.5 ul 10 uM ATP and 0.25 uM substrate final
(4) Incubation for 30 min, Ambient conditions
[…]

Chain of Epidermal growth factor receptor (Homo sapiens) (P00533 whole entry T790M, looked up): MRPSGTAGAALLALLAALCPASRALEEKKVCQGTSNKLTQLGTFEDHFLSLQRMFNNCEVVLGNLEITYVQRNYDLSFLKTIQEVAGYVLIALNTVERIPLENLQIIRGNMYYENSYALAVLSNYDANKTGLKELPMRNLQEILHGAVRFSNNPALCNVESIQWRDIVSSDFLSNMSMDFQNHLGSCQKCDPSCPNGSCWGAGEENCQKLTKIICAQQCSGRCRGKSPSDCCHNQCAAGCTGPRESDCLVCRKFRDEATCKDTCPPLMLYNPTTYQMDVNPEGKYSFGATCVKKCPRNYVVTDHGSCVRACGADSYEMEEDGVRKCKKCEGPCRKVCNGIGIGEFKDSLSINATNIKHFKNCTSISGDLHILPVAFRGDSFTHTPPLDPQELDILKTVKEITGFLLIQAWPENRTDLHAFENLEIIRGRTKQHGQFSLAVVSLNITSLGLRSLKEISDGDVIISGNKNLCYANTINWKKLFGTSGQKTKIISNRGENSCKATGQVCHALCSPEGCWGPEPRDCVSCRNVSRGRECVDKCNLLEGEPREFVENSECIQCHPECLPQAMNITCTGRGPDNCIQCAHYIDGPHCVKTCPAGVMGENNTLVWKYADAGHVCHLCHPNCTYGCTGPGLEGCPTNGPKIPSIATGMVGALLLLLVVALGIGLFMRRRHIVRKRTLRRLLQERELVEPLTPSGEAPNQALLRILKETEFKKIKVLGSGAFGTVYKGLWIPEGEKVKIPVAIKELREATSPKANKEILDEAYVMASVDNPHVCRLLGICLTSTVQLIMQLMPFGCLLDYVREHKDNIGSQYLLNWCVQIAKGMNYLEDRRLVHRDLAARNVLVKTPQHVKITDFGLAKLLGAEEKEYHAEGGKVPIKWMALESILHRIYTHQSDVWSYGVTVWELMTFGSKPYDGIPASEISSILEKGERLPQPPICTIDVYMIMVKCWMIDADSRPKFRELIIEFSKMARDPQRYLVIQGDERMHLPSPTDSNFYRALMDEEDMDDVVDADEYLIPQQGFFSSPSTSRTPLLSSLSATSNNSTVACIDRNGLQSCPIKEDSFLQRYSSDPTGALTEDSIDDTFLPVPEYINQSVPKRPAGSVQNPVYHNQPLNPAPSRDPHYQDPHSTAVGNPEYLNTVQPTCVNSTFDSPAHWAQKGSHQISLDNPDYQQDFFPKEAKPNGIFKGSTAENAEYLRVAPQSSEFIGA

Q: COc1ccc(C(=O)c2ccc(Cl)c([N+](=O)[O-])c2)cc1 was tested. Which Potency did it give?
A: Its Potency is “inactive”.

Q: Which Potency does the source give for N#C/C(=C(/N)Sc1ccc(N)cc1)c1ccccc1C(F)(F)F here?
A: Its Potency is “inactive”.

Q: For Fc1ccc(Nc2ncnc3sc4c(c23)CCC4)cc1F, which Potency is on record?
A: Its Potency is “inactive”.

Q: How did the Potency turn out when CCN(CC)CCC(=O)Nc1cccc2c1C(=O)c1ccccc1C2=O was run?
A: Its Potency is “inactive”.

Q: With O=C(Nc1nc(-c2ccccc2)cs1)c1ccc(N2CCOCC2)c([N+](=O)[O-])c1 as the compound, how does the Potency read?
A: The Potency was “inactive”.

Q: Which Potency does the source give for CCn1c(=O)c2[nH]c(-c3ccccc3)nc2n(CC)c1=O here?
A: Its Potency is “inactive”.

Q: For Cc1nc2ccccc2nc(=O)c1NNc1ccccc1, which Potency is on record?
A: Its Potency is 0.316 µM (active).

Q: Which Potency does the source give for Cn1nc(-c2ccc(Cl)cc2)nc2c(=O)n(C)c(=O)nc1-2 here?
A: The Potency was “inactive”.

Q: With Cc1ccc(NNc2c(C)nc3ccccc3nc2=O)cc1 as the compound, how does the Potency read?
A: Its Potency is “inactive”.

Q: Which Potency does the source give for Cn1c(=O)[nH]c2nnc(-c3ccc(Cl)c(Cl)c3)nc2c1=O here?
A: The Potency was “inactive”.

Q: Which Potency does the source give for Cc1ccc2nc(=O)c(NNc3ccccc3)cnc2c1 here?
A: The Potency was 0.355 µM (active).

Q: How did the Potency turn out when CS(=O)(=O)CCNCc1nc(-c2ccc3ncnc(Nc4ccc(OCc5cccc(F)c5)c(Cl)c4)c3c2)cs1 was run?
A: Its Potency is “inactive”.
